ClpP mod: qHTS Assay for Activators of ClpP; AID 651965, 2013; purified B. subtilis ClpP, FRET peptide cleavage, 20 min; Potency, µM (series often up to 57.5 µM), for the others: at the top dose activity change, negative = active; actives 1.9% (n = 340,000); active = well fitted falling curve with a large enough effect; inconclusive = small, poorly fitted or top-dose-only effect; inactive = no such curve, though single readings can be large or run the other way; note: potency is the fitted concentration of half-maximal effect; the source files actives as falling curves though it sought activators and does not explain the sign; nearly all actives have a fitted effect of over 65% in size
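FRET quenching reversal measured ClpP activation: 10 microg/mL B. subtilis ClpP at pH 8 with the FRET-FV decapeptide, read at 430 nm after 320 nm excitation. The 20-min minus 0-min signal was scaled between DMSO/no-enzyme wells and ADEP (5.8 microM final).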
KCNH2 3.1 inh: qHTS for Inhibitors of KCHN2 3.1: Mutant qHTS; U2OS KCNH2 3.1, thallium flux FluxOr; hits give low values; actives 0.95% (n = 340,000); AID 720553, 2013; Potassium voltage-gated channel subfamily H member 2, brain isoform KCNH2 3.1 (human); activity change, % (tested at about 1.8 µM);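 active = maximum activity change below -70%; inconclusive = maximum activity change from -70% to -50%; inactive = maximum activity change above -50%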;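 note: thallium influx rate constant from kinetic fluorescence after stimulation buffer; % is set by controls: 0 for no effect and ±100 for the full control effect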
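Thallium flux read-out: FluxOr dye with Red40 quencher in HBSS/HEPES, 45 min at RT. Rate constants from kinetic reads were normalized to positive and negative DMSO controls. Cells: U2OS virally expressing the 3.1 isoform.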
LDHA inh: qHTS assay for inhibitors of human lactate dehydrogenase. L-lactate dehydrogenase A chain (Homo sapiens), P00338. activity change, % (values are at about 110 or 230 µM). actives 0.15% (n = 480,000). purified LDHA, NADH/diaphorase-resazurin fluorescence; hits give low values; in the data active = activity change below about -30%; inconclusive = mostly about -25% to -30%;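 note: plate controls were DMSO wells for no effect and wells without enzyme for full effect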
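Resorufin fluorescence (ex540/em590), read at 0 and 20 min after diaphorase/resazurin addition, reports the NADH left after a 5 min room-temperature reaction of 2 nM human LDH5 with 0.06 mM NADH and 0.2 mM pyruvate.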
BCR signal inh: qHTS Assay to Find Inhibitors of Chronic Active B-Cell Receptor Signaling | Potency, µM (titrated, usually from 46.1 µM), without a hit: at the highest dose activity change, negative = inhibition, most hits filed as inhibitors | actives 0.05% (n = 340,000) | ABC-DLBCL IkBa-CBG/CBR reporter, luminescence ratio, 4 h; active = well fitted inhibition curve with a large enough effect in the signal ratio, with a control signal flat, not every such curve was filed as active; inconclusive = small, poorly fitted or top-dose-only effect, or effect the other way, or a change in a side signal; the % refers to the signal ratio;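 note: potency is the fitted concentration of half-maximal effect; plate controls were basal doxycycline-induced cells for no effect and cells given 10 µM MG132 for full effect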
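Compounds up to 46 uM were incubated four hours with TMD8 cells whose green CBG68 luciferase is fused to IkappaBalpha; red CBR luminescence normalised the signal, and concentration-effect curves were fitted to fusion, red and ratio data.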
ALOX12 inh: Primary qHTS assay for inhibitors of human arachidonate 12S-lipoxygenase (ALOX12): Round 2; actives 1.1% (n = 580,000); purified 12hLO, xylenol orange hydroperoxide absorbance; Polyunsaturated fatty acid lipoxygenase ALOX12 (Homo sapiens), P18054; AID 1671190, 2021; Potency, µM (top dose mostly 108 µM), without a hit: at the top dose activity change, negative = inhibition, most hits filed as inhibitors; active = well fitted inhibition curve with a large enough effect; inconclusive = small, poorly fitted or top-dose-only effect, or another doubt; inactive = no such curve, though single readings can be large or run the other way; note: potency is the fitted concentration of half-maximal effect; % is set by controls: 0 for no effect and ±100 for the full control effect
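Purified human 12hLO at 150 nM in 25 mM Hepes, 0.01% Triton X-100, pH 7.0, preincubated 15 min at room temperature with compound. Reaction started with 40 uM arachidonic acid, 30 min at room temperature. Hydroperoxide measured by Fe-xylenol orange, 573/405 nm absorbance ratio.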
hERG WT inh: qHTS for Inhibitors of KCHN2 3.1: Wildtype qHTS. Voltage-gated inwardly rectifying potassium channel KCNH2 (Homo sapiens), Q12809. U2OS, BacMam KCNH2, thallium flux FluxOr; hits give low values. activity change, % at 1.84 µM. actives 0.37% (n = 340,000). AID 720551, 2013;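 active = maximum activity change below -70%; inconclusive = maximum activity change between -70% and -50%; inactive = maximum activity change above -50%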; note: % is set by controls: 0 for no effect and ±100 for the full control effect
Target sequence (Q12809 whole entry, looked up): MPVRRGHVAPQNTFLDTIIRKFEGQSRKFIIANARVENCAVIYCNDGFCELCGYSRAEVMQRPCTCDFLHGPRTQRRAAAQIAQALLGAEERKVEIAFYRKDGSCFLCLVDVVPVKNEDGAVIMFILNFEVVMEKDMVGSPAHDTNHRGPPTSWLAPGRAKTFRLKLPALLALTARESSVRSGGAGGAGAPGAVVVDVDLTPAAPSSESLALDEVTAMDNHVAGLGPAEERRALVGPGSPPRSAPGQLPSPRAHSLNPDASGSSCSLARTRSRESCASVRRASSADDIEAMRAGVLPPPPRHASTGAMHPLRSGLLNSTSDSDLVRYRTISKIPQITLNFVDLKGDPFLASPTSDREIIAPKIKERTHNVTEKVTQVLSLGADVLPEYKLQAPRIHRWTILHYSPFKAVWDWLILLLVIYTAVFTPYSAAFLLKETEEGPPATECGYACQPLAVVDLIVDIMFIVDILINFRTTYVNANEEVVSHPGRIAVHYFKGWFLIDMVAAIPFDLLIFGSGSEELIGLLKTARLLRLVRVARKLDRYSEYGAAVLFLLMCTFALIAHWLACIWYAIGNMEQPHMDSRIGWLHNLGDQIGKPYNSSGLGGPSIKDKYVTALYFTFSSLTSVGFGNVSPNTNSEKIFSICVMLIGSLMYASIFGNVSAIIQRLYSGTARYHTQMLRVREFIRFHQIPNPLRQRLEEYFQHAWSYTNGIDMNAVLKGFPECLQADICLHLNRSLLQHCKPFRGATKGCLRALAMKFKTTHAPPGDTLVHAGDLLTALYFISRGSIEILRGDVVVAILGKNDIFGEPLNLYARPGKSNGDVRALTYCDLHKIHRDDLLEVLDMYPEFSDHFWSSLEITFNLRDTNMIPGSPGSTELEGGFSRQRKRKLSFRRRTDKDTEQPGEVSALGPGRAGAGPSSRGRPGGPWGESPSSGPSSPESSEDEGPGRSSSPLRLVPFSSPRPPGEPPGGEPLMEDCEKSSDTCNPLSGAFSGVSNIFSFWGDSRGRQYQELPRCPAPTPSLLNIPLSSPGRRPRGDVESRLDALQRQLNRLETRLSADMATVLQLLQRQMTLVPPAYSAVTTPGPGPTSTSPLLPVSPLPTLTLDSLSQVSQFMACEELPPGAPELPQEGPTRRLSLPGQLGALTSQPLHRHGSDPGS
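U2OS cells transduced with wild-type KCNH2 virus are loaded with FluxOr dye for 45 min, and thallium flux is measured in kinetic reads before and after stimulation buffer. Rate constants are normalized to DMSO controls.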
Numbers without * were called inactive; ? = inconclusive; . = not tested or not shown; [ ] = remark or other dose. This is a sample that favours compounds with a hit; in the whole collection about 3% have one here.

SMILES	ClpP mod	KCNH2 3.1 inh	LDHA inh	BCR signal inh	ALOX12 inh	hERG WT inh
O=C(O)/C(=C\c1ccco1)NC(=O)c1ccccc1	1.7%	-5.8	-2.6	2.8%	2.6%	-19.0
CCCCC(C)Sc1nc2c([nH]1)c(=S)n(C)c(=O)n2C (stereo not given)	-2.0%	?	2.7	.	-27.5%	-144.4*
Cc1ccccc1/[N+]([O-])=C/c1ccco1	.	.	-1.1	.	?	.
COc1ccc(CC(=O)NCc2nn(-c3ccccc3)nc2C)cc1OC	-5.3%	-179.9*	-0.6	3.7%	0.0%	-0.3
CC(C)c1ccc(NC(=S)NN2C(C)CCCC2C)cc1 (stereo not given)	.	4.8	-8.6	-0.5%	28.2µM*	2.0
CCCNS(=O)(=O)c1cccc(C(=O)Nc2ccc(N3CCCCC3)c3ccncc23)c1	.	.	80.7	.	?	.
COc1ccc([N+](=O)[O-])cc1NC(=O)C(C)Sc1nc(C)c(C)c(C)n1 (stereo not given)	28.2µM*	10.4	3.6	0.8%	-20.0%	0.0
O=C(Nc1ccc(-c2ccc(Cl)cc2)cc1)c1ccncc1	.	.	-11.2	.	7.08µM*	.
Cc1ccccc1C(=O)NC(=S)Nc1ccccc1C(=O)O	.	11.5	-5.9	?	44.7µM*	2.4
CCN(CC)CCCNC(=O)CCC(=O)NNc1nc2ccccc2c2nc(C)nn12	-4.4%	10.6	11.6	?	15.3%	-25.8
COCCCn1c(=N)c(C(N)=S)cc2c(=O)n3cccc(C)c3nc21	.	-10.7	-2.4	.	?	-19.7
COc1cc(NC(=O)O[C@@H]2CC[C@]3(C)C(CC[C@@H](O)[C@H]3CC(=O)N3CCC[C@H]3CO)[C@]2(C)CO)cc(OC)c1 (stereo not given in full)	.	.	.	.	21.1%	.
NC(=O)C1(Nc2ccc(C(=O)O)cc2)CCCC1	11.2µM*	-5.1	-7.0	.	22.3%	0.6
N#CC(C(=O)CSc1ccc2c(c1)OCCO2)c1nc(-c2ccccc2)cs1 (stereo not given)	.	.	8.2	.	10µM*	.
Cc1nc(-c2ccccc2)sc1-c1ccc(SCC(=O)NCc2ccccc2)nn1	109.6%	.	-4.0	.	-16.0%	.
CCCCn1c(=N)n(CC(O)COc2ccc(C)cc2)c2ccccc21 (stereo not given)	0.4%	-90.2*	0.0	?	-5.7%	-83.3*
CCOC(=O)c1c(NC(=O)c2nc3nc(C)cc(C(F)F)n3n2)sc2c1CCC(CC)C2 (stereo not given)	.	.	-20.4	.	13.3%	.
COC(=O)c1cc2n3ccccc3c(C)c(-c3ccccc3)c-2c1C(=O)OC	31.6µM*	-7.3	13.9	17.8%	?	-8.7
c1ccc(CSc2nc3ccccc3s2)cc1	.	.	-1.4	.	?	.
Nc1nnc(-c2cccc([N+](=O)[O-])c2)o1	.	5.3	-1.1	3.4%	-8.3%	-92.0*
CC(C)Cn1c(-c2csc(C(C)C)c2)n[nH]c1=S	.	-32.9	-4.3	-0.9%	39.8µM*	10.9
Cc1ccc(NC(=O)Nc2ccccc2)nc1	-3.9%	-5.6	-3.1	.	0.0%	-0.6
CC(C)c1cc(=O)oc2cc(OCC(=O)NCCc3ccc(F)cc3)ccc12	.	.	-0.8	.	25.2%	.
COc1cccc(C(=O)N2CCC(N3C[C@H](O)C[C@H]3C(=O)NC3CCCCC3)CC2)c1C	.	.	.	.	61.0%	.
O=S(=O)(c1ccc(-c2csc(Nc3ccc(F)cc3)n2)cc1)N1CCOCC1	.	.	-9.7	.	?	.
SMILES	ClpP mod	KCNH2 3.1 inh	LDHA inh	BCR signal inh	ALOX12 inh	hERG WT inh
CCCN1CCC(N(CCc2ccccc2)Cc2ccccc2)CC1	2.8%	-75.2*	-2.8	1.3%	?	-20.2
Cc1ccc(-c2nnc3ccc(SC(C)C(=O)O)nn23)cc1 (stereo not given)	-22.3%	-15.5	-1.7	2.3%	31.6µM*	-7.1
COc1ccc(-c2nnc3ccc(SCC(=O)N4CCN(c5ccccc5)CC4)nn23)cc1	-0.7%	-5.0	-1.0	.	31.6µM*	-0.4
CCC(=O)Nc1ccc(C)cc1-c1nnc(SCC(=O)Nc2ccc(Cl)c(Cl)c2)[nH]c1=O	.	.	6.0	.	?	.
COc1ccc2[nH]c(=O)c(CN(C)C(=O)C3CCCCC3)cc2c1	28.2µM*	-0.9	-4.9	-1.1%	149.3%	-2.0
O=C(c1cc(-c2ccco2)on1)N1CCc2ccccc2C1	-5.7%	1.4	-8.1	-3.4%	17.8µM*	-1.0
O=S(=O)(NCc1ccccc1Cn1cccn1)c1ccc(F)cc1F	.	.	-10.1	.	7.8%	.
CC(=O)Nc1ccc(OCc2cc(=O)n3ccsc3n2)cc1	.	.	-3.9	.	?	.
O=C(Oc1ccc(N(Cc2cccs2)C2=NS(=O)(=O)c3ccccc32)cc1)c1ccccc1	-0.1%	-29.9	-7.0	-6.3%	0.0%	16.4
CN(C(=O)CCc1cccs1)C1CCCCC1	.	.	-23.1	.	-25.2%	.
O=C(Cn1cnc2ccc(Br)cc2c1=O)N1CCCC1c1ccc2c(c1)OCCO2 (stereo not given)	.	.	-7.4	.	-1.8%	.
Cc1ccc(CN(C(=O)CCCc2cccs2)C2CC2)cc1	.	.	3.0	.	8.91µM*	.
CSc1nnc(N2C(=O)C(O)=C(C(=O)c3ccco3)C2c2ccccc2F)s1 (stereo not given)	-11.8%	-0.9	-5.8	4.6%	?	-1.1
Cc1cccc(C(=O)Nc2ccc(OC(=O)c3ccc4c(c3)NC(=O)CCS4)cc2)c1	.	.	7.7	.	?	.
O=C1c2ccccc2NC(c2ccc(Cl)cc2Cl)N1Cc1ccccc1 (stereo not given)	31.6µM*	.	5.0	8.1%	0.0%	12.8
COc1cccc2cc(C(=O)OCC(=O)c3ccccc3)c(=O)oc12	.	.	-1.0	.	21.7%	.
Cc1ccc(-n2nnnc2SCc2nc3sc(C)c(C)c3c(=O)[nH]2)cc1	3.55µM*	-3.7	3.2	0.1%	0.4%	3.3
N#CC1=C(N)OC2=C(CC/C2=C\c2ccccc2)C1c1ccccc1 (stereo not given)	-7.7%	-46.2	10.0	?	-18.4%	-72.7*
Cc1cccc(C)c1OC(=O)c1ccc(C#N)cc1	.	.	-2.8	.	?	.
Cc1ccc2nc(Nc3nc(C)c(Cc4cccc(Cl)c4)c(=O)[nH]3)nc(C)c2c1	.	.	-0.2	.	33.4%	.
COc1cc(Cl)c(C)cc1NC(=O)c1cc2c(=O)oc3ccccc3c2s1	-3.8%	.	-5.9	.	-23.9%	.

Assay outcomes deposited in PubChem BioAssay by National Center for Advancing Translational Sciences (NCATS).
